Measured values: PubChem BioAssay (EPA / NIEHS)
Results filed as inconclusive are left out. Active and inactive are the calls of the source. How the source made its calls: active means hit-call score of the fitted dose curve at least 0.9, where 1 is the maximum; inconclusive means response in the unintended direction; inactive means score below 0.9.

biological target: Glycogen synthase kinase-3 beta (Homo sapiens) (UniProt P49841); assay: NVS_ENZ_hGSK3b: NovaScreen (NVS) Enzymatic Assay for human Glycogen Synthase Kinase-3 beta (GSK3b) (AID 2283165)
Protocol: NVS_ENZ_hGSK3b is a biochemical, single-readout assay that uses extracted gene-proteins in a cell-free assay. Measurements were taken 1 hour after chemical dosing in a 384-well plate.NVS_ENZ_hGSK3b is one of one assay component(s) measured or calculated from the NVS_ENZ_hGSK3b assay. It is designed to make measurements of enzyme activity, a form of enzyme reporter, as detected with fluorescence intensity signals by Fluorescence and electrophoretic mobility shift technology.Data from the assay component NVS_ENZ_hGSK3b was analyzed into 1 assay endpoint. This assay endpoint, NVS_ENZ_hGSK3b, was analyzed in the positive analysis fitting direction relative to DMSO as the negative control and baseline of activity. Using a type of enzyme reporter, loss-of-signal activity can be used to understand changes in the enzymatic activity as they relate to the gene GSK3B. Furthermore, this assay endpoint can be referred to as a primary readout, because this assay has produced multiple assay endpoints where this one serves a enzymatic activity function. To generalize the intended target to other relatable targets, this assay endpoint is annotated to the kinase intended target family, where the subfamily is serine/threonine kinase.
Binding assays used specific radioligands (tritiated, iodinated) with non-radioactive competitive displacement ligands in agonist or antagonist protocols (as indicated) and various reference compounds and inhibitors to titrate specific binding to receptors and transporters. Most enzyme assays (CYPs, kinases, phosphatases, proteases, HDACs) used recombinant protein and specific substrates (fluorescence mostly, some colorimetric and radioactive) and inhibitors, followed by a biochemical separation of substrate and product. All assays for the biochemical HTS were initially run in duplicate at a single concentration (10 uM for CYP450 assays and 25 uM for all others). Assay-chemical combinations meeting a pre-defined threshold (e.g., 30% inhibition and other criteria defined below) were then run in singleton concentration-response format with maximum concentration of 20 uM for CYPs and 50 uM for all others. Each assay was run with positive and negative controls, and concurrent controls on every plate. The follow-up (secondary) screen tested active chemical-pairs in concentration series, as well as a few additional assays not tested in the primary screen, some selected negative inactives, and several cases re-run in the concentration series for confirmatory purposes.

Chain of Glycogen synthase kinase-3 beta (Homo sapiens) (P49841 whole entry, looked up): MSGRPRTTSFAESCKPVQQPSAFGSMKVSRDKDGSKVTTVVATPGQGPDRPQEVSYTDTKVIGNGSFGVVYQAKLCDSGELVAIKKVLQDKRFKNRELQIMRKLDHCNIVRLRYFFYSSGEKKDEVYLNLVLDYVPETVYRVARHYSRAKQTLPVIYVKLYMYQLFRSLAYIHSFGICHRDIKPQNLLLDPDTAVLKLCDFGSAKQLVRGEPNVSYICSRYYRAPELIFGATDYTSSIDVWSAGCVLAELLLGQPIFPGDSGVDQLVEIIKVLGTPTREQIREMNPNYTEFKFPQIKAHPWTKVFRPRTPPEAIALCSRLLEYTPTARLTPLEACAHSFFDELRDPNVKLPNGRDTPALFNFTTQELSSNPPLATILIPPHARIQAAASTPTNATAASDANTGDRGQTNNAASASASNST

Row | SMILES | outcome | AC50
1 | Cc1ccc(S(=O)(=O)O)cc1C | inactive | 
2 | Cc1ccc(N)cc1O | inactive | 
3 | CCN(C(=O)c1cc(C)cc(OC[C@H](C)Nc2ccncc2)c1)C(C)C | inactive | 
4 | CCOC(=O)COc1ccc2c(c1)CC(NCC(O)c1cccc(Cl)c1)CC2 (stereo not given) | inactive | 
5 | Nc1nc2ncc(CNc3ccc(C(=O)N[C@@H](CCC(=O)O)C(=O)O)cc3)nc2c(=O)[nH]1 |  | 41100 nM (active)
6 | COCCOc1cc2cc(C(=O)NC3CCN(C(C)C)CC3)n(CC(=O)Nc3ccc(Cl)cn3)c2cn1 | inactive | 
7 | CC(C)=CCC/C(C)=C/CO | inactive | 
8 | O=C(OC[C@H]1O[C@@H](OC(=O)c2cc(O)c(O)c(OC(=O)c3cc(O)c(O)c(O)c3)c2)[C@H](OC(=O)c2cc(O)c(O)c(OC(=O)c3cc(O)c(O)c(O)c3)c2)[C@@H](OC(=O)c2cc(O)c(O)c(OC(=O)c3cc(O)c(O)c(O)c3)c2)[C@@H]1OC(=O)c1cc(O)c(O)c(OC(=O)c2cc(O)c(O)c(O)c2)c1)c1cc(O)c(O)c(OC(=O)c2cc(O)c(O)c(O)c2)c1 |  | 0.698 nM (active)
9 | CC(C)=CCCC(C)CCO (stereo not given) | inactive | 
10 | CC[C@H](C)C(=O)O[C@H]1C[C@@H](C)C=C2C=C[C@H](C)[C@H](CC[C@@H]3C[C@@H](O)CC(=O)O3)[C@H]21 | inactive | 
11 | O=C1OC(=O)C2C3C=CC(C3)C12 (stereo not given) | inactive | 
12 | CC1=CC(=O)CC(C)(C)C1 | inactive | 
13 | Clc1nc(Cl)c(Cl)c(Cl)c1Cl | inactive | 
14 | CN(C)c1ccc(Cc2ccc(N(C)C)cc2)cc1 | inactive | 
15 | CN(C)c1ccc(N=NS(=O)(=O)O)cc1 | inactive | 
16 | CCCC(=O)OCC | inactive | 
17 | COc1cccc(-c2ccc(/C=C\CN3CCCCCC3)cc2Cl)c1 | inactive | 
18 | CNS(=O)(=O)c1cc(C(=O)N2CCC(CCN3C4CCC3CC(n3c(C)nc5ccccc53)C4)(c3cccc(F)c3)CC2)c(Cl)cc1F (stereo not given) | inactive | 
19 | COc1ccc2sc(C(=O)Nc3nnn[nH]3)c(OC(C)C)c2c1 |  | 1420 nM (active)
20 | CCCCCCCCO | inactive | 
21 | CCc1cc(SCc2sc(-c3ccc(C(F)(F)F)cc3)nc2CN2CCN(c3ccc(OC)cc3)CC2)ccc1OCC(=O)O | inactive | 
22 | CC(C)=CCCC(C)=CC=O | inactive | 
23 | O=P(OC(CCl)CCl)(OC(CCl)CCl)OC(CCl)CCl | inactive | 
24 | CC1(C)C(=O)N(Br)C(=O)N1Br | inactive | 
25 | O=C(O)c1cc(N=Nc2ccc(S(=O)(=O)Nc3ccccn3)cc2)ccc1O | inactive | 
